Laboratory results: PubChem BioAssay (Tox21)
Results filed as inconclusive are left out. Values without a mark were called inactive. Active and inactive are the calls of the source. Calls come from the whole dose curve.

Assay: qHTS assay to identify small molecule agonists of the progesterone receptor (PR) signaling pathway - cell viability counter screen (AID 1346799); note: nearly all actives have a fitted effect of over 45% in size
Details: PR-UAS-bla HEK293T viability, CellTiter-Glo luminescence, 16 h; series mostly up to 92.4 µM; activity change, negative = cytotoxicity: at the top concentration
Summary of the method: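 Counter screen in the PR-UAS-bla HEK293T wells (2% charcoal-stripped FBS, 16 h compound exposure at 37 C) after the bla read. CellTiter-Glo added, 30 min at room temperature, luminescence read as cell viability.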
% is set by controls: 0 for no effect and ±100 for the full control effect.

| Structure (SMILES) | outcome | activity change, negative = cytotoxicity |
| --- | --- | --- |
| CC(=O)CCC=C(C)C | inactive |  |
| N[C@H](Cc1c[nH]c2ccccc12)C(=O)O | inactive |  |
| COc1ccc(C)cc1N | inactive |  |
| CCCCCCCO | inactive |  |
| OCc1ccccc1 | inactive |  |
| O=C1c2ccccc2CCc2ccccc21 | inactive |  |
| CCCCCCCCCCCCCCCC(=O)OC(C)C |  | 0% [at 42.5 µM] |
| CC(=O)c1ccc(O)cc1 | inactive |  |
| O=C(O)CCCCCCCCC(=O)O | inactive |  |
| O=C(O)Cn1c(=O)n(Cc2ccc(Br)cc2F)c(=O)c2ccc(Cl)cc21 |  | -7.72% [at 42.5 µM] |
| CCCOC(=O)c1ccccc1 |  | 0.455% |
| COc1ccc(CCC(C)=O)cc1 | inactive |  |
| CCCCC(C=O)CC (stereo not given) |  | 2.81% |
| CC(C)(C)c1cc(Cc2cc(C(C)(C)C)c(O)c(C(C)(C)C)c2)cc(C(C)(C)C)c1O | inactive |  |
| O=C1C(c2[nH]c3ccccc3c2O)=Nc2ccccc21 |  | -1.54% [at 42.5 µM] |
| CSc1ccc(Cl)cc1 | inactive |  |
| CCO[Si](CCCN)(OCC)OCC |  | -10.3% |
| CC(C)(Oc1ccc(CCNC(=O)c2ccc(Cl)cc2)cc1)C(=O)O | inactive |  |
| NCCNCCN | inactive |  |
| CCCCCCCC=O | inactive |  |
| CCNC(=S)NCC | inactive |  |
| O=C(O)/C=C/C(=O)O | inactive |  |
| c1ccc(Oc2ccccc2)cc1 | inactive |  |
| Nc1nc(N)nc(-c2ccccc2)n1 | inactive |  |
| CN(C)c1ccc(O)c2c1C[C@H]1C[C@H]3[C@H](N(C)C)C(=O)C(C(N)=O)=C(O)[C@@]3(O)C(=O)C1=C2O |  | -26.6% [at 42.5 µM] |
| O=C1CCCC1 | inactive |  |
| CC(C)CC(=O)CC(C)CC(C)C (stereo not given) |  | 0.127% |
| N#Cc1ccccc1 | inactive |  |
| Cc1ccc2ncccc2c1 | inactive |  |
| CCCCCCCCCCCCCCCCO | inactive |  |
